# Source: PubChem (The Scripps Research Institute Molecular Screening Center)
# Compounds with a hit are over-represented: about 2.9% of the library has one in this group of screens.
# PAFAH1B3 FP inh – PAFAH1B3 enzyme inhibitors, primary screen, biochemical, fluorescence polarization, human; Platelet-activating factor acetylhydrolase IB subunit alpha1 (Homo sapiens), Q15102; recombinant PAFAH1B3, FP-rhodamine probe; inhibition, % at 3.39 µM; 340,000 tested, 0.28% active;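 active = inhibition above the screen-wide average of all tested compounds plus 3 SD, cut at about 25% in these data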
# PAFAH1B2 inh – PAFAH1B2 enzyme inhibitors, primary screen, biochemical, fluorescence polarization, human; Platelet-activating factor acetylhydrolase IB subunit alpha2 (Homo sapiens), P68402; recombinant PAFAH1B2, FP-rhodamine activity probe; inhibition, % at 3.39 µM; 340,000 tested, 1.2% active; AID 492953, 2010;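 active = inhibition above the mean of all tested compounds plus 3 SD, cut at about 24% in these data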
# PAFAH2 inh – PAFAH2 enzyme inhibitors, primary screen, biochemical, fluorescence polarization, human; 340,000 tested, 0.99% active; inhibition, % at 3.39 µM; Platelet-activating factor acetylhydrolase 2, cytoplasmic (Homo sapiens), Q99487; AID 492956, 2010; recombinant PAFAH2, FP-rhodamine activity probe;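 active = inhibition above the mean over all tested compounds plus 3 SD, cut at about 30% in these data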;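 also: inhibitors block probe labeling of enzyme so polarization drops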
# LYPLA1 inh – LYPLA1 inhibitors, primary screen, counter-screen for PME1 inhibitor project, biochemical, fluorescence polarization, FP-Rh probe ABPP; Acyl-protein thioesterase 1 (Homo sapiens), O75608; recombinant LYPLA1; inhibition, % at 5.9 µM; 320,000 tested, 0.16% active; AID 2174, 2009;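 active = inhibition above the mean of all tested compounds plus 3 SD, set per campaign, cut at about 14% in these data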;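 also: inhibitors block serine hydrolase probe labeling of LYPLA1 so polarization falls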
# pPAFAH inh – pPAFAH enzyme inhibitors, primary screen, biochemical, fluorescence polarization, human; Platelet-activating factor acetylhydrolase (Homo sapiens), Q13093; recombinant pPAFAH, FP-rhodamine probe fluorescence polarization; inhibition, % at 3.39 µM; 330,000 tested, 1.5% active; AID 463082, 2010;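 active = inhibition above the mean inhibition across the screen plus 3 SD, cut at about 25% in these data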;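 also: inhibitors block binding of the rhodamine activity-based probe so polarization drops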
# Target sequence (Q13093 whole entry, looked up): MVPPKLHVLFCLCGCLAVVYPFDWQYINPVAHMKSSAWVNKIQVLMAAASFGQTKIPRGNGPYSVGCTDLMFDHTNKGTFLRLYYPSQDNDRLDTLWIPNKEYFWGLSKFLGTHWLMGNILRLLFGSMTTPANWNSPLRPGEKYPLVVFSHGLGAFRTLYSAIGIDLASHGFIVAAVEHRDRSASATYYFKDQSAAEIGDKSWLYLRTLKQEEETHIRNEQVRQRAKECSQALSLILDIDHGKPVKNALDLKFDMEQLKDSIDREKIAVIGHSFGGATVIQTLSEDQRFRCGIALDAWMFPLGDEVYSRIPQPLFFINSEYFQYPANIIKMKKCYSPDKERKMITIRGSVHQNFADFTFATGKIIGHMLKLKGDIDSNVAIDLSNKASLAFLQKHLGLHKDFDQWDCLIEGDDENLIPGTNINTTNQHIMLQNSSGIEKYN
# LYPLA2 inh – LYPLA2 inhibitors, primary screen, counter-screen for PME1 inhibitor project, biochemical, fluorescence polarization, FP-Rh probe ABPP; recombinant LYPLA2; inhibition, % at 5.9 µM; Acyl-protein thioesterase 2 (Homo sapiens), O95372; 320,000 tested, 0.38% active;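 active = inhibition above the screen-wide mean plus 3 SD, limit set per campaign, cut at about 26% in these data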
# A number is an active result; – = inactive; · = no result shown.
SMILES,PAFAH1B3 FP inh,PAFAH1B2 inh,PAFAH2 inh,LYPLA1 inh,pPAFAH inh,LYPLA2 inh
C=C1C(=O)[C@@]23[C@H](O)C[C@@H]4C(C)(C)CC[C@H](O)[C@@]4(C)[C@@H]2CC[C@@H]1[C@H]3O,–,86.0,–,–,–,–
O=C(COc1ccccc1)Nc1nnc(S(=O)(=O)Nc2ccccc2)s1,–,–,–,–,27,–
O=C(Nc1ccc(-c2cn3ccsc3n2)cc1)C1CCCC1,–,–,–,–,–,–
Cc1ccc(CS(=O)(=O)CCC(=O)NCc2ccccc2Cl)cc1,–,–,–,–,29.4,–
Cc1nc2c(=O)[nH]c(=S)[nH]c2[nH]c1=O,27,–,45,·,·,·
COc1ccc2ccccc2c1C(=O)/C=C\c1ccoc1,–,–,–,–,27,–
N#CC1=C(N)Oc2ccc3ccc(O)cc3c2C1c1ccsc1 (stereo unspecified),113.5,93.2,97.8,·,·,·
Cc1ccc(OCCC(=O)OCC(=O)c2c(N)n(C)c(=O)n(C)c2=O)cc1,–,–,–,–,–,–
Cc1cc(C)c(C#N)c(SCc2c(F)cccc2[N+](=O)[O-])n1,–,–,–,–,–,34
O=C(O)c1cc(N2N=C(C(F)(F)F)/C(=C/C=C/c3ccco3)C2=O)ccc1Cl,36.7,31.9,58.5,·,·,·
CCCSc1nc(O)c(C2OC(=O)c3c2ccc(OC)c3OC)c(=O)n1C (stereo unspecified),–,–,–,–,–,–
Cc1ccc(C2SCCN2C(=O)c2ccc([N+](=O)[O-])cc2)cc1 (stereo unspecified),–,24.5,–,–,–,–
Cc1ccc(C(=O)COC(=O)c2cccc(O)c2)s1,–,–,–,·,·,·
CCOc1ccc(OCCCC(=O)N2CCN(S(=O)(=O)c3ccc(Cl)cc3)CC2)cc1,–,–,–,–,–,–
COc1ccc(Cn2ccc(=O)c(Cc3c(Cl)cccc3Cl)c2C)cc1,–,–,–,–,–,–
COc1ccc(C(=O)OCC(=O)Nc2ccc(N3CCOCC3)cc2)cc1,–,–,–,–,–,–
O=C(COc1ccc2c(-c3ccccc3)cc(=O)oc2c1)N[C@@H](Cc1c[nH]c2ccc(O)cc12)C(=O)O,–,63,–,–,–,–
CCc1cc(C(=O)Cc2ccc(F)cc2)c(O)cc1O,–,–,–,–,–,–
N#Cc1c(N)[nH]c(=S)c(C#N)c1-c1ccccc1,–,–,–,–,–,–
CN(C)c1ccc(C(=O)Nc2cccc(S(=O)(=O)N3CCCC3)c2)cc1,–,–,–,–,–,–
Cc1cccc(C)c1Oc1nc(-c2ccccc2)ncc1S(=O)(=O)c1ccccc1,–,–,–,–,–,–
COc1cc(/C=C/C(=O)O)ccc1OS(=O)(=O)c1c(C)c(C)cc(C)c1C,–,25.8,–,–,–,–
CC1CCN(S(=O)(=O)c2cnc(Cl)c(Br)c2)CC1,–,25.6,–,–,–,–
COc1cc(OC)cc(C(=O)Nc2cc(C)on2)c1,–,–,–,–,–,–
CCc1ccc2oc(=O)cc(CN(C)Cc3ccccc3)c2c1,–,38,–,–,–,–
SMILES,PAFAH1B3 FP inh,PAFAH1B2 inh,PAFAH2 inh,LYPLA1 inh,pPAFAH inh,LYPLA2 inh
CCOC(=O)N1CCC(N2C(=O)c3ccccc3C2Nc2cc(Cl)c(OC)cc2OC)CC1 (stereo unspecified),–,–,–,–,–,–
CCOc1ccc(NC(=O)CCSc2ccc(C)cc2)cc1,–,24.8,–,–,–,–
COc1cc2[nH]c(=O)n(Cc3ccc(C(=O)NC4CCCC4)cc3)c(=O)c2cc1OC,–,–,–,–,–,–
CCCOc1ccc(C(=O)Nc2ccc(S(=O)(=O)Nc3onc(C)c3C)cc2)cc1,–,–,–,–,30.3,–
CC(=O)Nc1cc(C)ns1,–,–,–,·,·,·
COC1=C(Br)C(=O)c2ncccc2C1=O,58,–,48,·,·,·
COc1ccc(Br)cc1C(=O)Nc1ccc(O)cc1,–,–,–,–,–,–
O=C(CNc1cccc([N+](=O)[O-])c1)N1CCN(S(=O)(=O)c2ccc(Cl)cc2)CC1,–,24.5,–,·,·,·
CCOc1ccc(C(=O)N2CCCN(C(=O)c3ccc(OCC)cc3)CC2)cc1,–,–,–,–,–,–
FC(F)(F)c1ccc2c(c1)N1CCCC1CN2 (stereo unspecified),–,–,–,–,–,–
O=C(O)C(c1ccccc1)N1C(=O)/C(=C\c2ccc(-c3ccc(Br)cc3)o2)SC1=S (stereo unspecified),–,–,–,·,·,·
CCOC(=O)c1cc(S(=O)(=O)Nc2ccc(OC)cc2OC)cn1C,–,–,–,–,–,–
O=S(=O)(c1ccc2ccccc2c1)N1CCN(C2CCN(Cc3ccccc3)CC2)CC1,–,–,–,–,–,–
CC(Sc1nn(-c2ccc(F)cc2)c(=S)s1)C(=O)c1c(N)n(C)c(=O)n(C)c1=O (stereo unspecified),–,–,–,–,29.8,–
COc1cccc(-c2nnc(-c3ccccc3[N+](=O)[O-])o2)c1,·,·,·,–,–,–
COc1cc(C)c(/C=C/C(C)=C/C=C/C(C)=C/C(=O)O)c(C)c1C,–,–,–,–,29,–
CN(CCc1ccccn1)C(=O)Nc1ccc(Cl)cc1,–,–,–,–,–,–
Cc1ccc(CCNS(=O)(=O)c2ccc3c(c2)N(C)CCO3)cc1,–,29.9,–,–,–,–
CC(=O)c1ccc(N(CC(=O)NCC2CCCO2)C(=O)CCC(=O)Nc2cc(C)on2)cc1 (stereo unspecified),–,–,–,–,–,–
COc1ccc2c(c1)OC[C@H]1[C@H]2N2C(=O)CN(Cc3ccc(Cl)cc3)C(=O)[C@@]2(C)[C@H]1c1ccccc1,–,–,–,–,–,–
CC(=O)c1cccc(NC(=O)C(C)OC(=O)CCN=C2NS(=O)(=O)c3ccccc32)c1 (stereo unspecified),86.3,105.7,105.9,–,–,–
O=C(O)COc1ccc(Br)cc1C(c1c(C(=O)O)[nH]c2ccccc12)c1c(C(=O)O)[nH]c2ccccc12,–,53.1,–,–,–,–
O=C(NCc1cccc(Cl)c1)C1CCC(=O)N(CC2CCCCC2)C1 (stereo unspecified),–,–,–,–,–,–
COc1ccc(CN(C)C(=O)CCC(=O)N2CCN(S(=O)(=O)c3ccc(Cl)cc3)CC2)c(OC)c1,–,26.6,–,·,·,·
CCC(O)C1CCN(Cc2cn(Cc3ccccc3)nc2-c2cc3ccccc3o2)CC1 (stereo unspecified),–,–,–,–,27.8,–
N#CCC(=O)c1sccc1-n1cccc1,–,–,–,–,34,–
